“And” between values parts separate entries of the source, which are not always exact repeats. Identical values can stand only once.
How the values were obtained:
[1] = target: T1, Tyrosine-protein kinase ITK/TSK (Homo sapiens) (UniProt Q08881); conditions: at 1 µM;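 note: values are mean percent inhibition of ITK from the GSK PKIS screen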
T1 sequence (whole entry): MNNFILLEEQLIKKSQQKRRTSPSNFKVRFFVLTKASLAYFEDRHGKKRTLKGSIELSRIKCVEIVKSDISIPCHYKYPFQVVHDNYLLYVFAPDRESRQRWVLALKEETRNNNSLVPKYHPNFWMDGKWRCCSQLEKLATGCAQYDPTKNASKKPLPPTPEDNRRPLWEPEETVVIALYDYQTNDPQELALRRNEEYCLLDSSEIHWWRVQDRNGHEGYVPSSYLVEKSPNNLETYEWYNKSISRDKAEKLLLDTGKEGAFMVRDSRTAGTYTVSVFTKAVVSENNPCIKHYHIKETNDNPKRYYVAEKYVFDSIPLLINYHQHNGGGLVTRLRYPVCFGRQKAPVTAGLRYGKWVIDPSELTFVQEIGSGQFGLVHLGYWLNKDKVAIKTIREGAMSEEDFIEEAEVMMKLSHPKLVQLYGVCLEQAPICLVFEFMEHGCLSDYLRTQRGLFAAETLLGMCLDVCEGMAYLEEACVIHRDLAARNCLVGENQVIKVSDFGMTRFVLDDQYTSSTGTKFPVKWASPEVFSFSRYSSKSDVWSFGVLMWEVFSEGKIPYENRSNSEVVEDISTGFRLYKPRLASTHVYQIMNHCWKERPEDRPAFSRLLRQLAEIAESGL

[2] = target: Tyrosine-protein kinase JAK1 (Homo sapiens) (UniProt P23458); conditions: at 0.1 µM
[3] = target: Tyrosine-protein kinase JAK1 (Homo sapiens) (UniProt P23458); conditions: at 1 µM
[4] = target: Tyrosine-protein kinase JAK2 (Homo sapiens) (UniProt O60674); conditions: at 0.1 µM
Sequence of Tyrosine-protein kinase JAK2 (Homo sapiens) (O60674 whole entry): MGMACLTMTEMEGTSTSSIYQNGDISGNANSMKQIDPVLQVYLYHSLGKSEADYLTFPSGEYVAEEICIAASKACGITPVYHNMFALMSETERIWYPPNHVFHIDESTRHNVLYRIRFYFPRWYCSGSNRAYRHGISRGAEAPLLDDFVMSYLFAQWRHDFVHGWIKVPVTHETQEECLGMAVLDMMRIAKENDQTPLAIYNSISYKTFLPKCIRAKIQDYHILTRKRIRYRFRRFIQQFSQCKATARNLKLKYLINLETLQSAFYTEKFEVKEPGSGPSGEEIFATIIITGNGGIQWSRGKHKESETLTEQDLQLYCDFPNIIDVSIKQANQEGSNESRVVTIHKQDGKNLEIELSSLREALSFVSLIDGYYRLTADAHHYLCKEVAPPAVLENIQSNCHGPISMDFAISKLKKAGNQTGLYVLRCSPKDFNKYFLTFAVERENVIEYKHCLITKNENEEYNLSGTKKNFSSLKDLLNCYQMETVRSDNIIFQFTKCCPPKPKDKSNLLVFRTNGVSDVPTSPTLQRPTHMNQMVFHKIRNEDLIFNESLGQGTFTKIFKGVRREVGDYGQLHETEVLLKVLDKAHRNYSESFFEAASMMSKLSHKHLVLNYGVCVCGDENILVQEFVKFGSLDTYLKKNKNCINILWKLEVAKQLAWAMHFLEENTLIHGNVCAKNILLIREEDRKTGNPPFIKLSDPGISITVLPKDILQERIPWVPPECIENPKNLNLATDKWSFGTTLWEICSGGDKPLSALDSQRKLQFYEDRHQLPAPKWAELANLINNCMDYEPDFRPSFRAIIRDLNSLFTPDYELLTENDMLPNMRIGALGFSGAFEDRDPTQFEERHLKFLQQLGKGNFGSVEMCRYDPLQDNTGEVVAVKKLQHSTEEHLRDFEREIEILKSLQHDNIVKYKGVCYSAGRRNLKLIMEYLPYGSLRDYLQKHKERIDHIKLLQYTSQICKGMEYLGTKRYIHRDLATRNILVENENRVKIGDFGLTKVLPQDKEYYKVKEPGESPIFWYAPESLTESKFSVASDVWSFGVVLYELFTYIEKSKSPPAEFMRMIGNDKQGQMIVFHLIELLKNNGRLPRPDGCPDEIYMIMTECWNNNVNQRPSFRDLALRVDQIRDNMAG

[5] = target: Tyrosine-protein kinase JAK2 (Homo sapiens) (UniProt O60674); conditions: at 1 µM
[6] = target: T2, Tyrosine-protein kinase JAK3 (Homo sapiens) (UniProt P52333); conditions: at 0.1 µM
T2 sequence (whole entry): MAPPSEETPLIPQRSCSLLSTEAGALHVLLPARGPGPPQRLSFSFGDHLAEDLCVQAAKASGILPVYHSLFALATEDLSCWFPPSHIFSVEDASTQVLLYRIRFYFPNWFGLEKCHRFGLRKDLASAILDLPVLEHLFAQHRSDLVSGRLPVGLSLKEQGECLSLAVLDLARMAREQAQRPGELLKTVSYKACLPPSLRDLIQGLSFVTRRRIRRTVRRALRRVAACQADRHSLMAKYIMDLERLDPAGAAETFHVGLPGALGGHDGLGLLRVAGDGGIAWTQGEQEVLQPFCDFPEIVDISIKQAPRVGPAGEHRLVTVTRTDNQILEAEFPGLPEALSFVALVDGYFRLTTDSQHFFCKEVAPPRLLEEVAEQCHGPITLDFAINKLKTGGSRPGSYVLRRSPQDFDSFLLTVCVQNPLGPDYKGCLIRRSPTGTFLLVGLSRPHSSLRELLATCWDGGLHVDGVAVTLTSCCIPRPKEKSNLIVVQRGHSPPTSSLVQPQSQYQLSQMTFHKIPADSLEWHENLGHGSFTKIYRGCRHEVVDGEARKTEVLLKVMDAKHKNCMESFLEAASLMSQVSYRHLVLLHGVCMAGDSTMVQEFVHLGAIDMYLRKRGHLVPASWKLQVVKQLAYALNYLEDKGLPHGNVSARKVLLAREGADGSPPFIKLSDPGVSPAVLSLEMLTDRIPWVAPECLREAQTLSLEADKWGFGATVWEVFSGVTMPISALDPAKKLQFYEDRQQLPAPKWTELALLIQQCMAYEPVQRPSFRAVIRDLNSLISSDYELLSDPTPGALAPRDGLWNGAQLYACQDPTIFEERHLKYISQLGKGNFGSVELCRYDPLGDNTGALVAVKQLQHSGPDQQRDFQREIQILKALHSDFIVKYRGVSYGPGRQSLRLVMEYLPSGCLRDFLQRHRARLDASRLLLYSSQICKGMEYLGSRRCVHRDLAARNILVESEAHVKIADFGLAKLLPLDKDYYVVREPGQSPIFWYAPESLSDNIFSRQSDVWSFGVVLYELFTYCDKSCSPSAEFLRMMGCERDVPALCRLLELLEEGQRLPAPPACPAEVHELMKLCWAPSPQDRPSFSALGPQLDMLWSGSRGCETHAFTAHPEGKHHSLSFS

[7] = target: T2, Tyrosine-protein kinase JAK3 (Homo sapiens); conditions: at 1 µM
[8] = target: Vascular endothelial growth factor receptor 2 (Homo sapiens) (UniProt P35968); conditions: at 0.1 µM
Sequence of Vascular endothelial growth factor receptor 2 (Homo sapiens) (P35968 whole entry): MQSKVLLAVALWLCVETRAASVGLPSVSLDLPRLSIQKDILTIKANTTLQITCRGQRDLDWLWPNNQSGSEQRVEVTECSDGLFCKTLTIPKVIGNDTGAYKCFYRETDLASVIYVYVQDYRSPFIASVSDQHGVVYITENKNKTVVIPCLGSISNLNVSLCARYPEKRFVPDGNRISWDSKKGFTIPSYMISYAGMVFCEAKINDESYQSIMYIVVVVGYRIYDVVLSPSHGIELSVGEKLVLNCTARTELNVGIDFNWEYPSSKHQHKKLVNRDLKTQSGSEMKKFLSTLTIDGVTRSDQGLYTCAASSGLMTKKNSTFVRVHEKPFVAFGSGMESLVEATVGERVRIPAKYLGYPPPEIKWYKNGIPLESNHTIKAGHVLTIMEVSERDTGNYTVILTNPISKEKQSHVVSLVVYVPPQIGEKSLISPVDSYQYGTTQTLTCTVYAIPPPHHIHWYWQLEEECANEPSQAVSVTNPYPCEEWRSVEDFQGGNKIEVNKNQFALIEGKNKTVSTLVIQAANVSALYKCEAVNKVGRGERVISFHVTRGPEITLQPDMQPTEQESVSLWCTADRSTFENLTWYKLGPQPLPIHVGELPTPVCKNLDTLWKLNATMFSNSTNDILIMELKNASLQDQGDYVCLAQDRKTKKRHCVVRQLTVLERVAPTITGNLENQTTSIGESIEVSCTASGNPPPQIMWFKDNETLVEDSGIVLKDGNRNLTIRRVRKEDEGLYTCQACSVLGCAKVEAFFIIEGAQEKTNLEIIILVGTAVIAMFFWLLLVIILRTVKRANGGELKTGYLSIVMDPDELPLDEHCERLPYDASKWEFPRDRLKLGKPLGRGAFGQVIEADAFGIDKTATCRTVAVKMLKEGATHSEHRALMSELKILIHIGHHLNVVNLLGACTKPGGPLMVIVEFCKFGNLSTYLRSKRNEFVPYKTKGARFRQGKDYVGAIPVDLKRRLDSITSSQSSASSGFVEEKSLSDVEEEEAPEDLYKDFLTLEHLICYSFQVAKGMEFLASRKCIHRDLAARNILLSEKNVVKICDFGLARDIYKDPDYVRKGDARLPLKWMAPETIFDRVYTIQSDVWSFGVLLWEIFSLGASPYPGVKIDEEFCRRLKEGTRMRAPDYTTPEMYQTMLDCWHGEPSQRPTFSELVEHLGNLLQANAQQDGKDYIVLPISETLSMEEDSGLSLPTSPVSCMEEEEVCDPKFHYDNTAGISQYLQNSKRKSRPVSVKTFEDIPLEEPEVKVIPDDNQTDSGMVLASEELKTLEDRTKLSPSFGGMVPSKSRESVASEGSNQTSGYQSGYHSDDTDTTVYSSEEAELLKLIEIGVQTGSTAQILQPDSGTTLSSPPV

[9] = target: Vascular endothelial growth factor receptor 2 (Homo sapiens) (UniProt P35968); conditions: at 1 µM
[10] = target: Mast/stem cell growth factor receptor Kit (Homo sapiens) (UniProt P10721); conditions: at 0.1 µM
Sequence of Mast/stem cell growth factor receptor Kit (Homo sapiens) (P10721 whole entry): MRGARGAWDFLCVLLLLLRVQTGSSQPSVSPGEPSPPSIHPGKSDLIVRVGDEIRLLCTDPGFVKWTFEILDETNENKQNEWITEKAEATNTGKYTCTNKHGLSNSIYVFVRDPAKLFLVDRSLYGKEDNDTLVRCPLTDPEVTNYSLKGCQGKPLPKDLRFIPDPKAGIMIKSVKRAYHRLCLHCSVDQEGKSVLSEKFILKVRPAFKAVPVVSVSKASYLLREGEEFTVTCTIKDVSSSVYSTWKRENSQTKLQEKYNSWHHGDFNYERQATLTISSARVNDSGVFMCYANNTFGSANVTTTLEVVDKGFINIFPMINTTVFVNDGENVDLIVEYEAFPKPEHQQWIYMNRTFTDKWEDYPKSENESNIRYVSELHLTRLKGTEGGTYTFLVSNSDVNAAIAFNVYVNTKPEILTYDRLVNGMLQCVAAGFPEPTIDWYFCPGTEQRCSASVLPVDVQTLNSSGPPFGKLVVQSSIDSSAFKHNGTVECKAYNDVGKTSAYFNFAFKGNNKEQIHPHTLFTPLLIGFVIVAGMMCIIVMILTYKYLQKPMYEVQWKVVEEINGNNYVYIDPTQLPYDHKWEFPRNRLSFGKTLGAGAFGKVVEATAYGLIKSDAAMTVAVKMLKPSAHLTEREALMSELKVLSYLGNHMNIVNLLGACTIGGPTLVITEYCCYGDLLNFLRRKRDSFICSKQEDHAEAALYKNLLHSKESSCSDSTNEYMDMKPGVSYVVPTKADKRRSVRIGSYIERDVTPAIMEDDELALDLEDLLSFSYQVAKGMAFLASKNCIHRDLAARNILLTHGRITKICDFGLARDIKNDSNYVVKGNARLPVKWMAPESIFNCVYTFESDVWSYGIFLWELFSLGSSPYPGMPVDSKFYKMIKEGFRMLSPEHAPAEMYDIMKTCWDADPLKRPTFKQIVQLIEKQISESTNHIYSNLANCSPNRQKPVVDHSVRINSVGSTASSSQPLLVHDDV

[11] = target: Mast/stem cell growth factor receptor Kit (Homo sapiens) (UniProt P10721); conditions: at 1 µM
[12] = test system: Mast/stem cell growth factor receptor Kit (Homo sapiens), P10721 [D816V]; conditions: at 0.1 µM
Sequence of Mast/stem cell growth factor receptor Kit (Homo sapiens), P10721 [D816V] (P10721 whole entry D816V): as the sequence (P10721 whole entry) above, with D816V counted along it

[13] = test system: Mast/stem cell growth factor receptor Kit (Homo sapiens), P10721 [D816V]; conditions: at 1 µM
[14] = test system: Mast/stem cell growth factor receptor Kit (Homo sapiens), P10721 [T670I]; conditions: at 0.1 µM
Sequence of Mast/stem cell growth factor receptor Kit (Homo sapiens), P10721 [T670I] (P10721 whole entry T670I): as the sequence (P10721 whole entry) above, with T670I counted along it

[15] = test system: Mast/stem cell growth factor receptor Kit (Homo sapiens), P10721 [T670I]; conditions: at 1 µM
[16] = test system: Mast/stem cell growth factor receptor Kit (Homo sapiens), P10721 [V560G]; conditions: at 0.1 µM
Sequence of Mast/stem cell growth factor receptor Kit (Homo sapiens), P10721 [V560G] (P10721 whole entry V560G): as the sequence (P10721 whole entry) above, with V560G counted along it

[17] = test system: Mast/stem cell growth factor receptor Kit (Homo sapiens), P10721 [V560G]; conditions: at 1 µM
[18] = target: Tyrosine-protein kinase Lck (Homo sapiens) (UniProt P06239); conditions: at 0.1 µM
Sequence of Tyrosine-protein kinase Lck (Homo sapiens) (P06239 2-509 limits assumed): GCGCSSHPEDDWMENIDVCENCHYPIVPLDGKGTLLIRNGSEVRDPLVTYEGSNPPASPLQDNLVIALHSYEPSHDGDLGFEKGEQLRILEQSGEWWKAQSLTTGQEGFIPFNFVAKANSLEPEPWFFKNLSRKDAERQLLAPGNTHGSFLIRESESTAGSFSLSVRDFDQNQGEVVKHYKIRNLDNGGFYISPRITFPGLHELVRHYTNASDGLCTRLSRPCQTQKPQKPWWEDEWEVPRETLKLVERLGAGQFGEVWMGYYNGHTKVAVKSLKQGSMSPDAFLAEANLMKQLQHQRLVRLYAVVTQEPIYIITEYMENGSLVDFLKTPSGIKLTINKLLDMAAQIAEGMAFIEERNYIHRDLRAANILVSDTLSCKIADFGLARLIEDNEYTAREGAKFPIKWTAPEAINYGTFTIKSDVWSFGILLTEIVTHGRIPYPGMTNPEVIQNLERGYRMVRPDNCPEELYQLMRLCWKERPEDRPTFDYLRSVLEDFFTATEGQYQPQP

[19] = target: Tyrosine-protein kinase Lck (Homo sapiens) (UniProt P06239); conditions: at 1 µM
[20] = target: Leukocyte tyrosine kinase receptor (Homo sapiens) (UniProt P29376); conditions: at 0.1 µM
Sequence of Leukocyte tyrosine kinase receptor (Homo sapiens) (P29376 whole entry): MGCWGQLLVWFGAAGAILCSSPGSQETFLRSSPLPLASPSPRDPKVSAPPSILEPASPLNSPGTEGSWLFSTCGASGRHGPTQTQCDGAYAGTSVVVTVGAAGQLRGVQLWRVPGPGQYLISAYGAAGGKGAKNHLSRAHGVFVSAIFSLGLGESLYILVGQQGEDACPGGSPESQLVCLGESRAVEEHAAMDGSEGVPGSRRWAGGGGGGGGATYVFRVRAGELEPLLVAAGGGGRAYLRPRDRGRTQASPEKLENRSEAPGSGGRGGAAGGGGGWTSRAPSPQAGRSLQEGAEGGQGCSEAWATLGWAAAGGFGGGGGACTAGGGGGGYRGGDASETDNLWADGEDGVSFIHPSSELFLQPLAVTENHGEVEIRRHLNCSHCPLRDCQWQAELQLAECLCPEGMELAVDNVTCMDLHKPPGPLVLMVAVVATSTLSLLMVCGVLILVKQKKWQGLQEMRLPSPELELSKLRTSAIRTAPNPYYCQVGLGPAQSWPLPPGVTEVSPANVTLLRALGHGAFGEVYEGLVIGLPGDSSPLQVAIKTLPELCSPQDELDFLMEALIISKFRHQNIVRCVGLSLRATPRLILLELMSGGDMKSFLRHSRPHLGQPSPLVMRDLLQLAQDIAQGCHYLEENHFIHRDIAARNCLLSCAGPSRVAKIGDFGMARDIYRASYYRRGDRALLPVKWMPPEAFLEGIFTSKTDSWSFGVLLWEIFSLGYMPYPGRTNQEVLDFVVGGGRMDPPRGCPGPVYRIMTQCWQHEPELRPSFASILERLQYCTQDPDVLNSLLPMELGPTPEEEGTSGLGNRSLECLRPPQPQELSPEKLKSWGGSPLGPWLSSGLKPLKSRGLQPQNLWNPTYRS

SMILES	inhibition [1]	inhibition [2]	inhibition [3]	inhibition [4]	inhibition [5]	inhibition [6]	inhibition [7]	inhibition [8]	inhibition [9]	inhibition [10]	inhibition [11]	inhibition [12]	inhibition [13]	inhibition [14]	inhibition [15]	inhibition [16]	inhibition [17]	inhibition [18]	inhibition [19]	inhibition [20]
Fc1cccc(COc2ccc(Nc3ncncc3C#Cc3ccccc3)cc2Cl)c1	1.93%	2.37%	14.7%	1.34%	2.01%	-1.12%	0.1%	5.83%	6.38%	3.62%	7.97%	9.06%	7.92%	3.83%	6.38%	-1.39%	-0.04%	1.72%	2%	4.37%
CN1CCC(n2cnc(-c3ccc(F)cc3)c2-c2ccnc(NCCO)n2)CC1	2.24%	4.93%	7.32%	0.46%	1.42%	-2.19%	-0.11%	5.3%	9.32%	4.45%	10.7%	1.99%	7.69%	3.05%	6.22%	-1.29%	-0.38%	2%	1.46%	4.62%
Cn1c(-c2nonc2N)nc2cnccc21	1.68%	4.75%	2.08%	1.45%	1.42%	-1.06%	-0.29%	4.81%	12.2%	4.67%	5.33%	1.72%	2.94%	2.83%	2.49%	-0.55%	-0.31%	2.46%	3.49%	2.56%
Nc1nonc1-c1nc2cnccc2n1C1CC1	1.67% and -2.42%	0.26% and 0.62%	-0.07% and 3.24%	0.87% and 1.12%	3.76% and 0.55%	4.13% and -4.12%	4.66% and -3.11%	14.3% and 13.8%	54.2% and 52%	4.06% and 2.58%	14.9% and 15.5%	3.53% and 1.67%	3.46% and 2.18%	1.4% and 2.21%	6.91% and 8.64%	-1.94% and 0.52%	-1.23% and -2.01%	3.06% and -3.03%	3.02% and -1.62%	2.93% and 1.07%
Cc1c2ccc(N(C)c3ccnc(Nc4cccc(S(N)(=O)=O)c4)n3)cc2nn1C	2.14%	1.56%	9.69%	2.02%	6.46%	-4.75%	0.05%	76.4%	73%	92.6%	98%	2.85%	5.89%	22%	81.1%	69.9%	80.3%	20.3%	66.6%	4.98%
COc1cccc(-n2ncc3c(N/N=C/c4ccc(C(=O)NCCN(C)C)cc4)ncnc32)c1	8.64%	4.89%	18.1%	2.63%	14.1%	0.22%	15.4%	43.6%	68.7%	15.5%	65.8%	7.1%	15%	6.62%	52.3%	2.06%	5.99%	72.9%	94.4%	2.24%
COc1cc(N2CCN(C(C)C)CC2)ccc1Nc1nc(Nc2cccc(F)c2C(=O)O)c2cc[nH]c2n1	5.92%	4.17%	8.87%	6.66%	2.37%	-1.39%	0.51%	4.67%	6.45%	2.86%	8.76%	3.82%	3.22%	2.33%	3.08%	-0.92%	0.71%	1.92%	2.86%	66.4%

Reference: ChEMBL document CHEMBL1961873, “Compounds: GSK PKIS; Assays: Nanosyn kinase panel” (2012)
